Consider 16 compounds from PubChem BioAssay (NCATS).

Assay in all cases: qHTS profiling for inhibitors of Plasmodium falciparum proliferation (AID 504749); also: nearly all actives have a fitted effect of over 60% in size
What all share (details): P. falciparum in erythrocytes, SYBR Green DNA, 72 h; series mostly up to 28.7 µM

The test system of one experiment is 3D7. The procedure, abridged: (§1)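 Each compound contacts P. falciparum-infected red blood cells for 72 h at 37 C; lysis buffer (Tris, EDTA, saponin, Triton X, SYBR Green I) is added and fluorescence measured next morning; values normalized to controls.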
Another experiment deals with 7G8. A digest of the protocol: as §1
The next experiment concerns AA1029. A digest of the protocol:
as §1

Another experiment deals with AS120. A digest of the protocol: as §1
Another experiment has as its system ATS189. A digest of the protocol: as §1
The test system of a further experiment is ATS95. A digest of the protocol:
as §1

Another experiment relates to C2A. A digest of the protocol:
as §1

The next experiment deals with CP185. A digest of the protocol: as §1
The test system of the next experiment is CP191. The procedure, abridged:
as §1

Another experiment has as its system CP192. The procedure, abridged:
as §1

SMILES strings stand for the structures. Results filed as inconclusive are left out. The source made the active and inactive calls. Calls follow the shape of the dose curve; as a rule, active = well fitted inhibition curve with a large enough effect; inconclusive = small, poorly fitted or top-dose-only effect; inactive = flat fitted curve, though single readings scatter.
Potency is read from the fitted curve at half-maximal effect.

For `COc1cc2c(cc1OC)-c1cc(=Nc3c(C)cc(C)cc3C)n(C)c(=O)n1CC2`, the Potency is 2.51 µM (active) in the experiment with 3D7; 0.891 µM (active) with 7G8; 2.82 µM (active) in the experiment with AA1029; 3.55 µM (active) in the experiment with AS120; 7.94 µM (active) in the experiment with ATS189; 3.55 µM (active) in the experiment on ATS95. Further, the Potency in the experiment with C2A is 2.82 µM (active); with CP185, 5.62 µM (active); in the experiment with CP191, 3.98 µM (active); with CP192, 9.53 µM (active).
Consider `CC(N=C(NC#N)Nc1ccncc1)C(C)(C)C` (centres undefined), for which the Potency result in the experiment on 3D7, in the experiment with 7G8, in the experiment with AA1029, with AS120, in the experiment on ATS189 and with ATS95 was “inactive” throughout. Moreover, the Potency result in the experiment with C2A, with CP185, in the experiment on CP191 and in the experiment with CP192 was “inactive” throughout.
Consider `CC(C(=O)O)c1ccc(CC2CCCC2=O)cc1` (centres undefined), for which the Potency result with 3D7, with 7G8, in the experiment with AA1029, in the experiment with AS120, with ATS189 and with ATS95 was “inactive” in each case. Also, the Potency result in the experiment with C2A, in the experiment on CP185, in the experiment on CP191 and in the experiment on CP192 was “inactive” throughout.
For `O=C(O)CCCCCCCC(=O)O`, the Potency entry in the experiment with 3D7, in the experiment with 7G8, in the experiment with AA1029, in the experiment with AS120, with ATS189 and with ATS95 was “inactive” each time. The Potency entry with C2A, in the experiment with CP185, with CP191 and in the experiment with CP192 was “inactive” throughout.
For the compound `CC(=O)OCC1=C(C(=O)O)N2C(=O)[C@@H](NC(=O)Cc3cccs3)[C@H]2SC1`, the Potency entry with 3D7, in the experiment on 7G8, in the experiment on AA1029, in the experiment with AS120, in the experiment with ATS189 and in the experiment with ATS95 was “inactive” in each case. Besides, the Potency result in the experiment with C2A, with CP185, in the experiment with CP191 and in the experiment with CP192 was “inactive” each time.
For `NS(=O)(=O)c1cc2c(cc1Cl)NC(C1CC3C=CC1C3)NS2(=O)=O` (centres undefined), the Potency result in the experiment with 3D7, in the experiment with 7G8, in the experiment with AA1029, in the experiment with AS120, in the experiment on ATS189 and in the experiment with ATS95 was “inactive” in each case. Also, the Potency result with C2A, in the experiment with CP185, in the experiment with CP191 and in the experiment with CP192 was “inactive” each time.
On to `CC[N+](C)(C)c1cccc(O)c1`, for which the Potency result with 3D7, with 7G8, in the experiment with AA1029, in the experiment on AS120, with ATS189 and in the experiment on ATS95 was “inactive” throughout. Further, the Potency entry with C2A, in the experiment on CP185, with CP191 and in the experiment on CP192 was “inactive” throughout.
In the case of `NC(=O)N1c2ccccc2C=Cc2ccccc21`, the Potency result in the experiment on 3D7, in the experiment with 7G8, in the experiment on AA1029, in the experiment with AS120, with ATS189 and in the experiment on ATS95 was “inactive” throughout. In addition, the Potency result in the experiment with C2A, in the experiment with CP185, with CP191 and in the experiment with CP192 was “inactive” each time.
As for `CN(C)CCCN1c2ccccc2Sc2ccccc21`, the Potency entry in the experiment on 3D7, in the experiment on CP191 and with CP192 was “inactive” in each case. Besides, the Potency in the experiment with 7G8 and in the experiment on AA1029 was 3.16 µM (active) in each case.
Turning to `COC(=O)[C@H]1[C@H]2C[C@@H]3c4[nH]c5cc(OC)ccc5c4CCN3C[C@H]2C[C@@H](OC(=O)c2cc(OC)c(OC)c(OC)c2)[C@@H]1OC`, the Potency in the experiment on 3D7 is 8.91 µM (active); in the experiment with 7G8, 1.41 µM (active); in the experiment with AA1029 it was 8.91 µM (active); in the experiment on AS120 it was 4.47 µM (active); in the experiment with ATS189 it was 11.2 µM (active); in the experiment on ATS95 it was 11.2 µM (active). Also, the Potency is 11.2 µM (active) with C2A, 7.94 µM (active) with CP185, 8.91 µM (active) in the experiment with CP191 and 13.5 µM (active) in the experiment with CP192.
Turning to `NC(=O)c1cn(Cc2c(F)cccc2F)nn1`, the Potency result in the experiment on 3D7, with 7G8, with AA1029, in the experiment with AS120, in the experiment on ATS189 and in the experiment on ATS95 was “inactive” throughout. Further, the Potency result with C2A, with CP185, with CP191 and with CP192 was “inactive” each time.
As for `COc1ccc(CN(CCN(C)C)c2ccccn2)cc1`, the Potency entry in the experiment on 3D7, in the experiment with 7G8, with AS120, with ATS189, in the experiment on C2A and with CP185 was “inactive” throughout. Moreover, the Potency entry with CP191 and in the experiment on CP192 was “inactive” in each case.
Consider `Nc1ncn([C@@H]2O[C@H](CO)[C@@H](O)[C@H]2O)c(=O)n1`, for which the Potency entry with 3D7, in the experiment on 7G8, in the experiment with AA1029, with AS120, with ATS189 and in the experiment with ATS95 was “inactive” in each case. The Potency entry in the experiment with C2A, in the experiment on CP185, in the experiment with CP191 and in the experiment with CP192 was “inactive” in each case.
As for `COc1cc(C(=O)OCCCN2CCCN(CCCOC(=O)c3cc(OC)c(OC)c(OC)c3)CC2)cc(OC)c1OC`, the Potency is 11.2 µM (active) in the experiment with 3D7; 8.91 µM (active) with 7G8; 11.2 µM (active) with AA1029; 10 µM (active) in the experiment with AS120; 8.91 µM (active) in the experiment with ATS189; 12.6 µM (active) in the experiment with CP191.
With `CN=C(NC#N)NCCSCc1nc[nH]c1C`, the Potency entry in the experiment with 3D7, in the experiment on 7G8, with AA1029, in the experiment with AS120, with ATS189 and in the experiment on ATS95 was “inactive” each time. The Potency entry in the experiment on C2A, in the experiment on CP185, in the experiment on CP191 and in the experiment on CP192 was “inactive” in each case.
As to `C=CCc1ccccc1OCC(O)CNC(C)C` (centres undefined), the Potency result in the experiment with 3D7 and in the experiment with C2A was “inactive” throughout. In addition, the Potency is 8.91 µM (active) in the experiment with 7G8, 10 µM (active) with AA1029 and 4.47 µM (active) in the experiment with AS120.
